The values that follow come from PubChem BioAssay (Tox21).

Assay [1] in a line: qHTS assay for small molecule agonists of the p53 signaling pathway - cell viability (AID 651633; calls by dose curve; further: nearly all actives have a fitted effect of over 30% in size; further: potency means the concentration at half of the fitted maximal effect). The method in brief: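 p53RE-bla cells, seeded at 4,000 per well and rested 5 h at 37 C/5% CO2, received compounds in DMSO for 16 h at 37 C. CellTiter-Glo was then added, and luminescence was read after 30 min at room temperature to gauge cytotoxicity.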
The nature of assay [2]: qHTS assay for small molecules that induce genotoxicity in human embryonic kidney cells expressing luciferase-tagged ATAD5 - cell viability (AID 651634; calls by dose curve; further: nearly all actives have a fitted effect of over 25% in size). Summed up:
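HEK293T cells expressing luciferase-tagged ATAD5 were exposed to compound or DMSO for 15.5 hr at 37C, 5% CO2. Viability was then read as live-cell protease activity by CellTiter-Fluor fluorescence after 30 min at 37C.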

Assay [3] in a line: qHTS assay for small molecule disruptors of the mitochondrial membrane potential - cell viability (AID 720634; calls by dose curve;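 further: human HepG2 liver cancer cells; series mostly up to about 83 µM; nearly all actives have a fitted effect of over 20% in size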). Summed up: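 HepG2 cells seeded overnight at 37 C, then exposed to compound or DMSO for 1 hr at 37 C, 5% CO2. m-MPI dye added, then CellTiter-Glo for 30 min at room temperature; viability read as ATP luminescence.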
Assay [4] can be described thus: qHTS assay to test for compound auto fluorescence at 590 nm (red) in HepG2 cells (AID 720674). The method in brief:
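Intrinsic compound fluorescence in the red window (Ex/Em 540/590 nm) is measured in attached HepG2 cells exposed for 1 hr, DMSO vehicle as baseline, benchmarked to Rose Bengal sodium.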

Assay [5] can be described thus: qHTS assay to test for compound auto fluorescence at 535 nm (green) in HepG2 cells (AID 720675).
A short description of assay [6]: qHTS assay to test for compound auto fluorescence at 460 nm (blue) in HEK293 cells (AID 720678). The method in brief: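 Blue read-out at excitation 405 nm and emission 460 nm follows overnight compound exposure of HEK293 cells at 37C in 5% CO2. Activity is given as auto fluorescence equivalency to triamterene.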
The nature of assay [7]: qHTS assay to test for compound auto fluorescence at 590 nm (red) in HEK293 cells (AID 720679). The method in brief: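 Red channel, Ex/Em 540/590nm; signal expressed as equivalency to Rose Bengal sodium. HEK293, 2,000 cells/well, 10% dialyzed FBS; 23 nL compound pinned after 4-5 hr attachment; overnight 37C/5% CO2 before reading.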
Assay [8] is described as follows: qHTS assay to test for compound auto fluorescence at 535 nm (green) in HEK293 cells (AID 720680).
Assay [9] is described as follows: qHTS assay to test for compound auto fluorescence at 460 nm (blue) in HEK293 cell free culture (AID 720681). The method in brief: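 Test compounds were pinned into cell-free culture medium (DMEM with 10% FBS) and fluorescence was read directly at Ex/Em 405/460 nm. Signals were expressed as fluorescence equivalents of triamterene, with DMSO vehicle as control.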

The nature of assay [10]: qHTS assay to test for compound auto fluorescence at 590 nm (red) in HEK293 cell free culture (AID 720683). The method in brief:
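Tox21 10K library compounds were pinned into cell-free DMEM with 10% FBS and fluorescence was read at excitation 540 nm. Activity is expressed as Rose Bengal sodium equivalency.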

The nature of assay [11]: qHTS assay to test for compound auto fluorescence at 590 nm (red) in HepG2 cell free culture (AID 720684). The method in brief:
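Measured in medium alone (MEM containing 10% FBS) following pintool addition of compound; emission at 590 nm with 540 nm excitation, referenced to Rose Bengal sodium.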

A short description of assay [12]: qHTS assay to test for compound auto fluorescence at 460 nm (blue) in HepG2 cell free culture (AID 720685). The method in brief:
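Compound (23 nL) or DMSO pinned into cell-free MEM with 10% FBS; blue fluorescence read at 405/460 nm excitation/emission, expressed as auto-fluorescence equivalency to triamterene.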

Assay [13] is described as follows: qHTS assay to test for compound auto fluorescence at 535 nm (green) in HepG2 cell free culture (AID 720686).
A short description of assay [14]: qHTS assay to test for compound auto fluorescence at 460 nm (blue) in HepG2 cells (AID 720687). The method in brief: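 Cells (2,000/well in MEM with 10% FBS) attached overnight at 37 C, then were exposed to compound or DMSO for 1 hr at 37 C, 5% CO2. Fluorescence read at Ex/Em 405/460 nm, expressed as triamterene-equivalent signal.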
Assay [15] is described as follows: qHTS assay for small molecules that induce genotoxicity in human embryonic kidney cells expressing luciferase-tagged ATAD5 (AID 651632). Further: nearly all actives have a fitted effect of over 15% in size. Further: potency means the concentration at half of the fitted maximal effect. Summed up:
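HEK293T cells carrying a luciferase reporter tagged to ATAD5 were exposed to compound or DMSO vehicle for 16 hr at 37C, 5% CO2. Amplite was added, and after 30 min at room temperature luciferase activity was read as a marker of ATAD5 induction.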

Assay [16] in a line: qHTS assay for small molecule disruptors of the mitochondrial membrane potential (AID 720635). Further: potency means the concentration at half of the fitted maximal effect. The method in brief:
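HepG2 cells (2,000/well) attached overnight at 37C, then took compound for 1 hr at 37C, 5% CO2. Mito-MPS dye was added for 30 min; fluorescence was read at 490/535 nm (monomers) and 540/590 nm (aggregates).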

Assay [17] in a line: qHTS assay to test for compound auto fluorescence at 535 nm (green) in HEK293 cell free culture (AID 720682). The method in brief:
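Cell-free medium (DMEM, 10% FBS) receives compound or DMSO by pintool. Plate read directly at Ex 485/Em 535 nm. Signal converted to fluorescein equivalency.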

Assay [18] concerns the target Glucocorticoid receptor (Homo sapiens) (UniProt P04150). Briefly: qHTS assay to identify small molecule antagonists of the glucocorticoid receptor (GR) signaling pathway (AID 720692; active means well fitted inhibition curve with a large enough effect in the signal ratio in the repeat runs, not every such curve was filed as active; the % refers to the signal ratio; further: potency means the concentration at half of the fitted maximal effect). Summed up:
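GR-bla HeLa cells (beta-lactamase reporter under glucocorticoid response element) were pre-plated 4 h at 37 C, treated with compounds plus 5 nM dexamethasone (final) for 18 h, then read by LiveBLAzer B/G FRET fluorescence after 2 h.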

For assay [19] the target is unchanged. Briefly: qHTS assay to identify small molecule agonists of the glucocorticoid receptor (GR) signaling pathway (AID 720691; active means well fitted activation curve with a large enough effect in the signal ratio in the repeat runs, not every such curve was filed as active; the % refers to the signal ratio). Summed up:
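GR-bla HeLa cells (beta-lactamase reporter under glucocorticoid response element) were plated 4 h at 37 C/5% CO2, given compounds in DMSO, and incubated 18 h at 37 C. LiveBLAzer B/G FRET substrate was added for 2 h at room temperature, then fluorescence intensity read.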

Unmarked numbers belong to inactive results. Inconclusive results are not listed. Activity calls are given as the source filed them. Unless noted, the call rests on the fitted dose curve; in most records, active means well fitted curve in the direction sought with a large enough effect in the repeat runs; inconclusive means weak or mixed curves; inactive means no such curve, though single readings can be large; an effect the other way counts as inactive or inconclusive.
On the % scale 0 is the no-effect control and ±100 the full control effect.

Sequence of Glucocorticoid receptor (Homo sapiens) (P04150 whole entry, looked up): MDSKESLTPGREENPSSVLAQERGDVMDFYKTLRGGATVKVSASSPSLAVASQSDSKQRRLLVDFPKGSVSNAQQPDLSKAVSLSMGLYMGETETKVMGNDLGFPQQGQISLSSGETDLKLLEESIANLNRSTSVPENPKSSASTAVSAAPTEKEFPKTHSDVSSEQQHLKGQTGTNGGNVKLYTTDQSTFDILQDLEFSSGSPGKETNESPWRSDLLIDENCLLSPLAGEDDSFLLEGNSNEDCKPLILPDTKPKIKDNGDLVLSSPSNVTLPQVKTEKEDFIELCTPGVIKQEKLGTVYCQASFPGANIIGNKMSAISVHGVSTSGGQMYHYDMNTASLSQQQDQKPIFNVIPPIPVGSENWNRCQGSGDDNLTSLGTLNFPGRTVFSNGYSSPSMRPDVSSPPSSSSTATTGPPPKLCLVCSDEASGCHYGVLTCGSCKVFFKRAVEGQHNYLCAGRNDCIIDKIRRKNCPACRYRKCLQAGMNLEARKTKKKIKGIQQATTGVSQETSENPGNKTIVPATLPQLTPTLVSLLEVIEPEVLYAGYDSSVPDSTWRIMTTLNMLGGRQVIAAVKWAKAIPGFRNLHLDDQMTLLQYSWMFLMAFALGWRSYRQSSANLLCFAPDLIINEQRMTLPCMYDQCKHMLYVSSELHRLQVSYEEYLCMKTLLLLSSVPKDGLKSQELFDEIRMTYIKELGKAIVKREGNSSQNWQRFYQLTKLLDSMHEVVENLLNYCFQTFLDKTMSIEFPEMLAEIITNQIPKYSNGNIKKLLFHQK

On to `OCCOCC#CCOCCO`, for which the Potency result in assay [1], in assay [2], in assay [3], in assay [6], in [9] and in assay [12] was “inactive” in each case. Also, in assay [14], the Potency result was “inactive”. Also, the outcome in assay [4], in assay [5], in assay [7], in [8], in assay [10] and in assay [11] was inactive. For the same molecule, the call in [13] was inactive.

Turning to `Cc1ccc2c(Br)cc(Br)c(O)c2n1`, the figures for the Potency in assay [15], in assay [16] and in assay [18] were 23.7 µM (active), 23.7 µM (active) and 23.9 µM (active), respectively. Besides, the Potency result in assay [3], in assay [6], in assay [9], in [12] and in assay [14] was “inactive” each time. The call in [4], in assay [5], in [7], in assay [8], in [17] and in [10] was inactive. Besides, the outcome in [11] and in assay [13] was inactive.

In the case of `CC(=O)N/N=C/c1ccc([N+](=O)[O-])o1`, the Potency entry in assay [2], in assay [3], in assay [6], in [9], in [12] and in [14] was “inactive” each time. Also, the Potency entry in [19] is “inactive”. The outcome in assay [4], in [5], in [7], in assay [8], in assay [17] and in assay [10] was inactive. Besides, the call in assay [11] and in assay [13] was inactive.

For the molecule `O=C(O)c1cccc(-c2noc(-c3ccccc3F)n2)c1`, in assay [1], the Potency is 29.8 µM (active). In addition, the Potency entry in assay [2], in [16], in assay [6], in [9], in [12] and in assay [14] was “inactive” throughout. Besides, the Potency entry in [19] and in assay [18] was “inactive” throughout. For the same molecule, the outcome in [4], in [5], in assay [7], in assay [8], in assay [17] and in assay [10] was inactive. Moreover, the outcome in assay [11] and in assay [13] was inactive.

For the molecule `O=C(/C=C/c1ccccc1)OCCc1ccccc1`, the Potency entry in assay [1], in assay [2], in assay [3], in assay [6], in assay [9] and in [12] was “inactive” in each case. Besides, the Potency entry in assay [14] and in [19] was “inactive” in each case. Besides, the result in [4], in assay [5], in assay [7], in assay [8], in assay [17] and in assay [10] was inactive. Moreover, the call in assay [11] and in assay [13] was inactive.

For the molecule `O=C(CCCN1CC=C(n2c(=O)[nH]c3ccccc32)CC1)c1ccc(F)cc1`, the Potency entry in assay [15], in assay [3], in assay [16], in assay [6], in assay [9] and in [12] was “inactive” throughout. Besides, the Potency result in assay [14], in assay [19] and in assay [18] was “inactive” in each case. The molecule was classed as inactive in [5], in assay [7], in [8], in assay [17], in assay [10] and in assay [11]. Moreover, the call in assay [13] was inactive.

Regarding `CCc1ccccc1`, the Potency entry in assay [1], in [2], in assay [3], in [16], in [6] and in [9] was “inactive” each time. Further, the Potency entry in assay [12], in assay [14], in [19] and in [18] was “inactive” in each case. Moreover, the outcome in assay [4], in assay [5], in assay [7], in assay [17], in [10] and in assay [11] was inactive. Besides, the result in assay [13] was inactive.

In the case of `CCCCCCCCCCCCCCN(CCO)CCO`, the results for the Potency in assay [1] and in [18] were 48.6 µM (active) and 19.5 µM (active), respectively. Moreover, the Potency result in assay [2], in [3], in [6], in assay [9], in [12] and in assay [14] was “inactive” throughout. Moreover, the molecule was called inactive in assay [4], in assay [5], in assay [7], in assay [8], in assay [17] and in assay [10]. Further, the molecule was called inactive in assay [11] and in assay [13].

Take `CC1(C)[C@H](C(=O)O)N2C(=O)C[C@H]2S1(=O)=O`: the Potency entry in assay [3], in assay [16], in assay [6], in assay [9], in [12] and in [14] was “inactive” each time. Moreover, the molecule was called inactive in assay [5], in assay [7], in assay [8], in [10], in assay [11] and in assay [13].

Regarding `CCC(=O)C1CC(C(C)C)CC=C1C` (stereo not drawn), the Potency entry in assay [1], in assay [2], in [3], in [16], in assay [9] and in assay [12] was “inactive” in each case. The Potency result in assay [14] and in [19] was “inactive” throughout. Moreover, the result in assay [4], in assay [5], in [7], in assay [8], in assay [17] and in [10] was inactive. Further, the outcome in assay [11] and in assay [13] was inactive.

Take `O=C1C(=O)c2ccccc2C(O)=C1C1CCC(c2ccc(Cl)cc2)CC1` (stereo not drawn): the Potency result in assay [2] and in [3] was “inactive” each time. The fluorescence, relative to Rose Bengal in assay [4] is -0.463% [at 18.6 µM]. Besides, the fluorescence, % of fluorescein control in assay [5] is -0.0011% [at 18.6 µM]; in assay [13] it was 0.136% [at 18.6 µM]. Further, the fluorescence, % of fluorescent control in [7] is 0.421% [at 18.6 µM]; in assay [9] it was -0.0599% [at 18.6 µM]; in [10] it was 0.0147% [at 18.6 µM]; in [12] it was 0.0263% [at 18.6 µM]; in [14], 0.0025% [at 18.6 µM]. In addition, the fluorescence, % of fluorescein in assay [8] is -0.014% [at 18.6 µM]. Moreover, in assay [17], the activity change is -0.0167% [at 18.6 µM]. For the same molecule, in [11], the fluorescence, % of Rose Bengal is 0.0009% [at 18.6 µM].
